The source of these data is PubChem BioAssay (NCI).

Compounds without any hit were thinned out: in the full panel of roughly 83,000, 20% have a hit.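 Plates (96-well) were seeded with cells, treated with compound at one concentration, and incubated for 48 hours before percent growth was determined.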 Values without a mark were called inactive. Activity calls are given as the source filed them. How the source made its calls: active means growth percent below 10; inactive means the rest.

Assay in all cases: NCI-60 one-dose screen, 48 h (100 = growth as untreated, 0 = no growth, -100 = all killed)
Conditions in all cases: 10 µM unless noted

Experiment [1] has as its system NCI-H23 lung.
The subject of experiment [2] is NCI-H226 lung.
In experiment [3] the test system is NCI-H322M lung.
Experiment [4] relates to HOP-62 NSCLC.
Experiment [5] relates to NCI-H460 lung.
Experiment [6] concerns HOP-92 NSCLC.
Experiment [7] has as its system NCI-H522 lung.
Experiment [8] has as its system A549/ATCC NSCLC.
Experiment [9] relates to 786-0 renal.
The subject of experiment [10] is COLO 205 colon.
In experiment [11] the test system is DU-145 prostate.
Experiment [12] has as its system K-562 leukemia.
In experiment [13] the test system is MALME-3M melanoma.
Experiment [14] deals with MDA-MB-231 breast.
The subject of experiment [15] is RXF 393 renal.
Experiment [16] has as its system SF-268 CNS.
Experiment [17] relates to SF-539 CNS.
Experiment [18] relates to UACC-257 melanoma.
In experiment [19] the test system is M14 melanoma.
For experiment [20], the system named is SF-295 CNS.

As to `COc1cc(-c2nn(-c3cccc(NC(=O)c4ccc(N5CCOCC5)c(C(F)(F)F)c4)c3)cc2-c2ccncc2)ccc1Cl`, the growth in experiment [1] is 15.6%; in experiment [2] it was 42.5%; in [3], 54.2%; in experiment [4], 29.5%; in experiment [5], 5.02% (active); in [6] it was 11.5%. The growth was 0.2% (active) in experiment [7]; 3.58% (active) in [8]; -3.26% (active) in experiment [9]; -43.4% (active) in experiment [10]; 10.9% in experiment [11]; 1.22% (active) in experiment [12]. For the same compound, the growth in [13] is 36.2%; in experiment [14] it was -25.2% (active); in experiment [15] it was -45.2% (active); in [16], 22.5%; in [17], -68.9% (active); in experiment [18], 24.3%. Further, the growth in experiment [19] is 1.42% (active).
Take `O=[N+]([O-])c1cc(S(=O)(=O)Oc2ccccc2)ccc1Cl`: the growth in experiment [1] is 30.7%; in [2] it was 75.3%; in [3], -13.3% (active); in experiment [4], 54%; in experiment [5], 1.7% (active); in [6], 24.1%. The growth is 14.3% in experiment [7]; 88.4% in experiment [8]; 24.1% in experiment [9]; 5.56% (active) in [10]; -81% (active) in experiment [11]; 1.22% (active) in experiment [12]. In addition, the growth in [13] was -68.8% (active); in [14] it was 40.7%; in experiment [15], 35%; in [16] it was 24.2%; in [20], 28.7%; in [18] it was 45.4%. The growth in experiment [19] is -21.5% (active).
Regarding `COc1cc(-c2nn(-c3cccc(NC(=O)Nc4ccc(Cl)c(Cl)c4)c3)cc2-c2ccncc2)ccc1Cl`, the growth was 1.67% (active) in experiment [1]; 9.61% (active) in [2]; 38.8% in experiment [3]; 10.2% in experiment [4]; 2.32% (active) in [5]; -34.3% (active) in experiment [6]. In addition, the growth in experiment [7] is -14.7% (active); in experiment [8], -5.88% (active); in experiment [9], 15.3%; in experiment [10], -80.4% (active); in experiment [11], 20%; in [12], 3.63% (active). Besides, the growth was -19.9% (active) in experiment [13]; -40.1% (active) in [14]; -22.8% (active) in experiment [15]; 17.9% in experiment [16]; 12.3% in [17]; -36.6% (active) in experiment [18]. Also, the growth in experiment [19] is 0.293% (active).
For `O=C(Nc1cccc(-n2cc(-c3ccncc3)c(-c3ccc(Cl)c(O)c3)n2)c1)c1ccccc1`, the growth is 90.8% in [1]; 89.6% in experiment [2]; 89.2% in experiment [3]; 46.7% in experiment [4]; 48.7% in experiment [5]; 3.59% (active) in [6]. For the same compound, the growth in experiment [7] was 42.3%; in [8], 52.6%; in [9], 76.1%; in [10] it was 100%; in experiment [11], 56.9%; in [12], 60.7%. Besides, the growth in experiment [13] is 53.1%; in experiment [14] it was 63.2%; in experiment [15], 0.59% (active); in experiment [16], 68.3%; in experiment [17], 74.7%; in experiment [18], 44.2%. Also, the growth in [19] is 54.9%.
On to `O=S(=O)(NCCNc1nccc(-c2c(-c3ccc(O)cc3)nc3sccn23)n1)c1cccc2ccccc12`, for which the growth in experiment [1] is 98.1%; in experiment [2], 102%; in [3], 98.1%; in [4], 106%; in experiment [5] it was 106%; in experiment [6], 94.9%. Further, the growth in experiment [7] was 91.5%; in experiment [8], 98.2%; in experiment [9] it was 96.6%; in [10], 109%; in experiment [11], 115%; in [12], 91.4%. The growth in experiment [13] was 100%; in [14], 110%; in [15], 104%; in experiment [16] it was 99%; in experiment [17], 100%; in experiment [18], 94.4%. The growth in experiment [19] was 105%.
Regarding `Fc1ccc(Nc2nc(NCCNc3ccnc4cc(Cl)ccc34)nc(N3CCOCC3)n2)cc1`, the growth is 93% in experiment [1]; 94.8% in experiment [2]; 73.7% in experiment [3]; 85% in experiment [4]; 34.9% in [5]; -5.61% (active) in experiment [6]. In addition, the growth in experiment [7] was 48.1%; in [8] it was 55.7%; in experiment [9], 53.6%; in experiment [10] it was -85.7% (active); in experiment [11], 75%; in [12] it was 1.44% (active). Further, the growth in experiment [13] was -63.1% (active); in experiment [14], 20.1%; in experiment [15] it was 21.3%; in experiment [16], 66.6%; in [17], 69.3%; in experiment [18] it was -88.8% (active). Besides, the growth in experiment [19] is -42.7% (active).
In the case of `COc1cc(Cn2cc3c(c2)-c2oncc2CC3)cc(OC)c1OC`, the growth in [1] is 15.7%; in experiment [2], 17.7%; in [3] it was -2.65% (active); in [4], 42.1%; in experiment [5], 3.87% (active); in experiment [6] it was 56.4%. Also, the growth in experiment [7] was -20% (active); in experiment [8] it was 29.6%; in [9] it was 12.8%; in experiment [10], -67.2% (active); in experiment [11] it was -11% (active); in experiment [12], 12%. Also, the growth in experiment [13] is 56.5%; in experiment [14], 28.9%; in experiment [15], 46.1%; in experiment [16] it was 18.4%; in experiment [20], -3.52% (active); in experiment [18] it was 81.2%. Further, the growth in [19] was 10.7%.
`Nc1nc(=O)c2ccccc2s1`: the growth is 109% in [1]; 112% in experiment [2]; 108% in experiment [3]; 98.2% in experiment [4]; 115% in [5]; 94.5% in experiment [6]. Besides, the growth in [7] is 122%; in experiment [8], 111%; in experiment [9] it was 103%; in experiment [10], 107%; in [11], 124%; in experiment [12], 122%. Further, the growth in experiment [13] is 110%; in [14] it was 109%; in experiment [15] it was 118%; in experiment [16], 113%; in experiment [20], 105%; in [18], 118%. In addition, in experiment [19], the growth is 107%.
As to `Cc1c(C(=N)C(C#N)C#N)c(=N)oc2c1ccc1ccccc12`, the growth is 73.2% in [1]; 95% in experiment [2]; 89.9% in [3]; 93.6% in experiment [4]; 97.4% in experiment [5]; 73.1% in experiment [6]. The growth in experiment [7] is -3.19% (active); in [8] it was 92.8%; in [9], 94%; in [10], 115%; in [11], 103%; in experiment [12], 72.8%. Also, the growth is 111% in experiment [13]; 97.9% in experiment [14]; 88.4% in experiment [16]; 96.5% in experiment [20]; 94.1% in [17]; 60.6% in [18]. The growth in experiment [19] was 88%.
